Source: PubChem BioAssay (NCI)
About 83,000 compounds went through this panel and 20% of them were active in at least one assay; those are over-represented in the sample as a whole.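 In brief: 96-well plates, 48 h treatment, single concentration, percent growth endpoint.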 Unmarked numbers belong to inactive results. Active and inactive are the calls of the source.

system: SR leukemia; assay: NCI-60 one-dose screen, 48 h (100 = growth as untreated, 0 = no growth, -100 = all killed); settings: 10 µM
Method: Growth inhibition of the SR human tumor cell line is measured as a screen for anti-cancer activity. Cells are grown in 96 well plates and exposed to the test compound for 48 hours. Compounds are tested at a single concentration, which is 10^-5 M for most compounds. The reported endpoint is percent growth (GI% or GIPRCNT), where numbers from 0 - 100% represent growth inhibition, and numbers from -100% - 0 represent cell death. For example, a value of 40 represents 60% growth inhibition. A value of 0 means no net growth occurred over the course of the experiment. A value of -40 indicates 40% of cells at the beginning of the experiment died by the end of the experiment. A value of -100 means all cells are dead at the end of the experiment.
NCI-60 Human Tumor Cell Lines Screen was performed using the standard one-dose NCI protocol, which is described in more detail at https://dtp.cancer.gov/discovery_development/nci-60/default.htm.
Compounds with GIPRCNT values below 10 were considered active. Activity score was based on GIPRCNT using the following formula: […]
Score is 0 for GIPRCNT values of 100 or above, 50 for GIPRCNT values of 0, and 100 for GIPRCNT values of -100.

**Q.** Which growth does the source give for COc1cc(/C=N/NC(=O)c2ccc3nc(-c4ccc(Cl)cc4)[nH]c3c2)cc(OC)c1OC here?
**A.** -6.5% (active)

**Q.** C=C[C@@]12CN3CC[C@]1(O)[C@@](C(=O)OC)(CO2)c1[nH]c2ccccc2c1C3 was tested. Which growth did it give?
**A.** 75.5%

**Q.** With CN1C/C(=C\c2ccc(O)cc2O)c2[o+]c3cc(O)ccc3cc2C1 as the compound, how does the growth read?
**A.** 2.85% (active)

**Q.** How did the growth turn out when N#Cc1ccc(-c2nn(-c3ccc(C(=O)O)cc3)cc2CNc2cccc(Br)c2)cc1 was run?
**A.** 40.2%

**Q.** For COc1ccc(C(=O)/C=C/c2ccc(Cl)c(C(F)(F)F)c2)cc1S(N)(=O)=O, which growth is on record?
**A.** 8.87% (active)

**Q.** With CCOc1ccc2ncc(C#Cc3cncc(C(=O)Nc4ccc(CN5CCN(C)CC5)c(C(F)(F)F)c4)c3)n2n1 as the compound, how does the growth read?
**A.** 1.01% (active)

**Q.** For COc1cc(C2CC(c3ccccc3)=Nc3c(N)nc(N)nc3N2)ccc1Oc1nc(Nc2ccc(F)cc2)nc(N(C)C)n1 (stereo not given), which growth is on record?
**A.** 2.83% (active)

**Q.** How did the growth turn out when CCOC(=O)c1sc(N/N=C(\C)c2ccc3c(c2)Nc2ccccc2S3)nc1C was run?
**A.** 18.8%

**Q.** With Cc1noc2c(Cc3ccccc3)nn(CC(=O)N/N=C/c3ccc(Br)cc3)c(=O)c12 as the compound, how does the growth read?
**A.** 90.6%

**Q.** With COc1cccc(/C=C2\N=C(C)N(CCc3ccc(S(N)(=O)=O)cc3)C2=O)c1 as the compound, how does the growth read?
**A.** 82.1%

**Q.** CN1CCN(Cc2ccc(C(=O)Nc3cccc(Nc4ccc5c(O)cccc5n4)c3)cc2C(F)(F)F)CC1 was tested. Which growth did it give?
**A.** 4.88% (active)

**Q.** CN(C)c1ccc(/C=C/c2nc3ccccc3c(=O)n2CC(=O)Nc2ccc(Cl)cc2)cc1 was tested. Which growth did it give?
**A.** 81.2%

**Q.** O=c1c2ccccc2nc(COc2ccccc2)n1/N=C/c1ccc(F)cc1 was tested. Which growth did it give?
**A.** 78.2%

**Q.** Which growth does the source give for COc1ccc(/C=N/N=C(\C)c2ccc3c(c2)Nc2ccccc2S3)cc1O here?
**A.** 32.6%

**Q.** O=S(=O)(Nc1ncccn1)c1ccc(-n2c(-c3ccc(Br)cc3)nc(-c3ccccc3)c2-c2ccccc2)cc1 was tested. Which growth did it give?
**A.** 45.2%

**Q.** O=c1c2ccccc2nc(COc2ccccc2)n1/N=C/c1ccc(N2CCCC2)cc1 was tested. Which growth did it give?
**A.** 73.9%

**Q.** For C=C1CCC2C3(C)COC(c4cc(F)cc(F)c4)OC3CCC2(C)C1C/C=C1/C(=O)OCC1O (stereo not given), which growth is on record?
**A.** 7.75% (active)

**Q.** With CN1CCO/C1=C(/NC(=O)c1ccc(Cl)cc1)[P+](c1ccccc1)(c1ccccc1)c1ccccc1 as the compound, how does the growth read?
**A.** 80.9%

**Q.** How did the growth turn out when O=C(Nc1nc2ccccc2s1)c1ccc(Br)cc1 was run?
**A.** 80.1%

**Q.** CCCSc1nc(NC2CC2)c(C#N)c(-c2ccc(OC)cc2)n1 was tested. Which growth did it give?
**A.** 98.4%

**Q.** With O=c1[nH]c2ccccc2cc1CSc1ccc(Nc2nccc(-c3ccc4ccccc4c3)n2)cc1 as the compound, how does the growth read?
**A.** 80.7%

**Q.** O=C(CSc1nnc(-c2c[nH]c3ccccc23)n1-c1ccccc1)c1ccccc1 was tested. Which growth did it give?
**A.** 81.6%

**Q.** With Cc1cccc(-c2nc(Nc3ccccc3C(=O)O)c3ccccc3n2)c1 as the compound, how does the growth read?
**A.** 23%

**Q.** For CCCCSc1nc(Nc2ccc(/C(C)=N/NC(N)=S)cc2)c(C#N)c(-c2ccccc2)n1, which growth is on record?
**A.** 61.6%

**Q.** For CC1(c2ccccc2)NC(=O)N(CC(=O)Nc2ccc(C(=O)/C=C/C=C/c3ccccc3)cc2)C1=O (stereo not given), which growth is on record?
**A.** 15.2%

**Q.** With C=CCn1c(SCC(=O)Nc2ccc(C(=O)/C=C/c3ccccc3)cc2)nnc1-c1c[nH]c2ccccc12 as the compound, how does the growth read?
**A.** 31.4%

**Q.** With COc1ccc2c(c1)N=C(C(=O)O)/C2=C/c1sc(Nc2ccc(O)cc2)nc1O as the compound, how does the growth read?
**A.** 24.9%

**Q.** With O=c1[nH]c2ccc(Cl)cc2cc1CSc1ccc(Nc2nccc(-c3ccc(Cl)cc3)n2)cc1 as the compound, how does the growth read?
**A.** 54.2%

**Q.** Which growth does the source give for COc1ccc(C2NC(=S)NC(C)=C2C(=O)OC(C)C)cc1OC (stereo not given) here?
**A.** 101%

**Q.** CC(=O)C1=C(C)NC(SCC(=O)Nc2ccc(S(=O)(=O)Nc3cc(C)on3)cc2)=NC1c1ccccc1 (stereo not given) was tested. Which growth did it give?
**A.** 94.1%

**Q.** How did the growth turn out when CCCn1c(=O)c2[nH]c(-c3ccc(OCc4nc5ccc(C)cc5[nH]4)cc3)nc2n(CCC)c1=O was run?
**A.** 11.6%

**Q.** With CCOP(=O)(OCC)O[C@H]1CC[C@]2(C)[C@H]3CC[C@@H]4[C@@H]([C@](C)(O)CCC=C(C)C)CC[C@@]4(C)[C@]3(C)CC[C@H]2C1(C)C as the compound, how does the growth read?
**A.** -7.18% (active)

**Q.** For COc1ccc(-c2nc(-c3ccccc3)c(-c3ccccc3)n2-c2ccc(S(=O)(=O)Nc3ncccn3)cc2)cc1OC, which growth is on record?
**A.** 68.9%

**Q.** For COc1cc2c3c(n(CCCNCCO)c(=O)c2cc1OC)-c1nc2c(cc1C3=O)OCO2, which growth is on record?
**A.** 1.88% (active)

**Q.** With CCCCSc1nc(Nc2ccc(/C(C)=N/NC(N)=S)cc2)c(C#N)c(-c2ccc(F)cc2)n1 as the compound, how does the growth read?
**A.** 52.4%

**Q.** How did the growth turn out when CCOC(=O)N/C(=C1/OCCN1C)[P+](c1ccccc1)(c1ccccc1)c1ccccc1 was run?
**A.** 66.6%

**Q.** Which growth does the source give for CN(C(=O)c1ccc(C(F)(F)F)cc1C(F)(F)F)c1sc2c(c1C#N)CCC(=O)C2 here?
**A.** 1.6% (active)

**Q.** For N#Cc1ccc(-c2nn(-c3ccc(C(=O)O)cc3)cc2CNc2ccc(Oc3ccccc3)cc2)cc1, which growth is on record?
**A.** 37.3%

**Q.** How did the growth turn out when COc1cc(/C=C/C(=O)c2ccc(NC(=O)CN3C(=O)NC(C)(c4ccccc4)C3=O)cc2)cc(OC)c1OC (stereo not given) was run?
**A.** 5.93% (active)

**Q.** With CCOP(=O)(OCC)O[C@H]1CCC(=O)[C@@H]2[C@H]1[C@H]1C[C@@H]3[C@@]4(C)CCCC(C)(C(=O)OC)[C@@H]4CC[C@@]23C=C1C(C)C (stereo not given in full) as the compound, how does the growth read?
**A.** 37.5%
